Compound activity (PubChem)
VACV mCherry inh: inhibitors of vaccinia virus infection (mCherry reporter signal); Vaccinia virus mCherry reporter infection, fluorescence; Potency, µM (series often up to 36.5 µM), without a hit: at the highest dose activity change, negative = inhibition, hits mostly inhibitors; hit rate 0.63% among 310,000; AID 720579; calls by dose curve; tested in A549 cells; further: potency means the concentration at half of the fitted maximal effect; on the % scale 0 is the no-effect control and ±100 the full control effect; nearly all actives have a fitted effect of over 35% in size
Marburg entry inh: inhibitors of Marburg virus binding or cell entry. AID 540276. hit rate 1.8% among 300,000. Potency, µM (doses to about 37.8 µM), inactives show top-dose activity change, negative = inhibition, hits mostly inhibitors. Marburg virus pseudotyped entry inhibition, cell reporter; calls by dose curve; tested in HEK293 cells; further: potency means the concentration at half of the fitted maximal effect; on the % scale 0 is the no-effect control and ±100 the full control effect
Shiga toxin inh: Shiga toxin inhibition | Vero cells, Shiga toxin protein synthesis inhibition reporter | hit rate 9.2% among 290,000 | inhibition, % at 38.7 µM; in the data active means inhibition mostly above about 28%, no sharp cut-off; inactive means mostly below about 43%; further: 0% is about no effect
Lassa entry inh: blocks Lassa virus binding to or entry into cells; Lassa virus pseudotype entry inhibition, cell reporter; Potency, µM (top dose mostly 37.9 µM), inactives show at the highest dose activity change, negative = inhibition, most hits filed as inhibitors; hit rate 1.2% among 300,000; AID 540256; calls by dose curve; tested in HEK293 cells; further: potency means the concentration at half of the fitted maximal effect; on the % scale 0 is the no-effect control and ±100 the full control effect; nearly all actives have a fitted effect of over 50% in size
CHX counter: affects cycloheximide protein synthesis inhibition readout, counter-screen. max response, %. hit rate 12% among 300,000. AID 2314. cell reporter, cycloheximide protein synthesis inhibition counterscreen; in the data active means max response mostly above about 13%, no sharp cut-off; inactive means mostly below about 14%; further: read at 38.3 µM for the half of the compounds with a filed dose; 0% is about no effect
Vaccinia Venus: inhibitors of vaccinia virus (Venus reporter); Vaccinia virus Venus reporter expression, fluorescence; Potency, µM (highest dose often 36.5 µM), for inactives: top-dose activity change, negative = inhibition, most hits filed as inhibitors; hit rate 0.46% among 330,000; AID 720580; calls by dose curve; tested in A549 cells; further: potency means the concentration at half of the fitted maximal effect; on the % scale 0 is the no-effect control and ±100 the full control effect; nearly all actives have a fitted effect of over 30% in size
Active calls of the source: *; i = inactive; ? = inconclusive; nt = no result given; [ ] = remark or other dose. Only a selection was taken, and hits are over-represented in it overall.

SMILES	VACV mCherry inh	Marburg entry inh	Shiga toxin inh	Lassa entry inh	CHX counter	Vaccinia Venus
O=C(Nc1ccc(Cl)cc1)N(Cc1cccs1)Cc1cccs1	-30%	?	45*	3%	14*	-18%
COCC1CCN(C(=O)c2cc(COc3cncc(Cl)c3)on2)C1 (stereo not drawn)	nt	nt	-3	nt	-3	nt
CCOc1ccc(NC(=O)CSc2ccccc2N)cc1	?	3.5µM*	118*	nt	39*	?
CCOC(=O)c1ccc(N(C(=O)c2ccccc2)c2ccccc2)cc1	i	nt	nt	nt	nt	-21%
CSCc1ccc(C(=O)Nc2cccc(C)c2C)cc1	-1%	?	21	1%	49*	-13%
COc1ccc(CCNC(=O)Nc2ccc3c(c2)c(=O)n(C)n3CC=C(C)C)cc1OC	-10%	nt	nt	nt	nt	-3%
COc1ccccc1N(CC(=O)NC1CCCC1)C(=O)c1cnn(C(C)C)c1	-7%	-18%	56*	15%	28*	-9%
O=C(Nc1cccc(-c2nc3cc(Cl)ccc3o2)c1)C1CCCO1 (stereo not drawn)	-9%	-2%	47	-2%	14*	-1%
O=C(NNc1nc2cc3c(cc2s1)OCO3)c1ccccc1	-30%	24%	90*	?	61*	-11%
CCOc1cc(/C=C2/SC(=S)N(Cc3ccccc3)C2=O)ccc1O	nt	nt	42*	nt	16*	nt
C=CCNC(=S)Nc1cccc2ccccc12	-4%	4%	17	-15%	4	-20%
CN(C)CCN1C(=O)c2cccc3cc([N+](=O)[O-])cc(c23)C1=O	1.1µM*	0.32µM*	nt	0.45µM*	nt	?
Cc1cccc(C)c1OCc1cc(C(=O)NCC2CCCCC2)no1	nt	nt	-5	nt	-3	nt
Cc1ccc(S(=O)(=O)N(C)c2ccc3sc(C)nc3c2)cc1	nt	nt	-17	nt	-2	nt
CC(C)Cc1nnc(NC(=O)C2CC(=O)N(c3ccc4c(c3)OCCO4)C2)s1 (stereo not drawn)	-3%	20%	nt	-7%	nt	-12%
Cc1ccc(-c2nc3scc(CCNC(=O)Cc4ccc(Cl)cc4)n3n2)cc1	-13%	nt	nt	-4%[46.1 µM]	nt	-14%
CCOC(=O)N1CCC(NC(=O)c2ccc3c(c2)N(Cc2ccccc2)C(=O)c2ccccc2S3(=O)=O)CC1	-17%	5%[46.1 µM]	nt	-14%[46.1 µM]	nt	-17%
CN(Cc1cn(C)nc1-c1cccc(Cl)c1)C1CCOCC1	nt	nt	-21	nt	-1	nt
ClC1CCCC(Cl)C1Cn1nnc(N2CCCC2)n1 (stereo not drawn)	nt	24%[46.1 µM]	nt	nt	nt	nt
Cc1ccc(NC(=O)c2c(C)noc2C)cc1S(=O)(=O)N1CCOCC1	i	-1%	nt	0%	nt	-18%
O=c1[nH]n(CC2COC3(CCCCC3)O2)c(=O)c2ccccc12 (stereo not drawn)	-12%	13%	43*	11%	33*	0%
CC(C)C1C(=O)Nc2ccc(S(=O)(=O)NCCc3ccc(Cl)cc3)cc21 (stereo not drawn)	-17%	nt	nt	7%[46.1 µM]	nt	-14%
CC(=O)c1ccc(NC(=O)c2cccc(N3C(=O)c4ccccc4C3=O)c2)cc1	-8%	21%	-10	7%	4	-18%
CCN(CC)c1ccc(/C=C(/C#N)c2nc3ccc(C)cc3[nH]2)c(OC(C)C)c1	-25%	?	22	?	15*	44%
COc1cc(OC)cc(C(=O)O/N=C(\N)c2ccccn2)c1	nt	nt	116*	nt	51*	nt
SMILES	VACV mCherry inh	Marburg entry inh	Shiga toxin inh	Lassa entry inh	CHX counter	Vaccinia Venus
COc1ccc(OC)c(NC(=O)C(=S)NC2CCCCC2)c1	-20%	-27%[46.1 µM]	1	7%[46.1 µM]	11	-7%
O=c1oc2ccc(Br)cc2cc1-c1nc2ccccc2o1	-15%	-1%	16	-2%	-3	-2%
O=C(C1CCN(S(=O)(=O)c2ccc(Br)cc2)CC1)N1CCOCC1	nt	nt	-11	nt	-4	nt
CCOc1ccc(C2=Nn3c(nnc3-c3ccccc3OC)SC2)cc1	nt	0.29µM*	-15	0.023µM*	-5	nt
CCOc1ccc2c(c1)c(=O)c(C(=O)c1ccccc1)cn2Cc1ccccc1	-16%	7%[46.1 µM]	nt	20%[46.1 µM]	nt	-8%
Cc1ccccc1OCCNC(=O)c1ccc2ccccc2n1	i	?	93*	-28%	71*	-19%
Cc1ccc(NC(=O)c2sc3nc(CCl)[nH]c(=O)c3c2C)c(C)c1	-2%	-28%[46.1 µM]	59*	11%	29	-5%
Cc1cccc(/C=C/C(=O)c2ccc(N3CCOCC3)cc2)c1	nt	16%	45*	3%	14*	nt
COc1ccc(N=C(C)C2=C(O)CSC2=O)cc1	-17%	?	45	3%	40*	-17%
CCCCn1cnc2cc(NCc3ccccc3Cl)ccc21	-14%	13µM*	nt	?	nt	-11%
O=C(Cn1cccc1C(=O)c1ccccc1)NCc1ccccc1Cl	-12%	-2%[46.1 µM]	75*	5%[46.1 µM]	38*	-5%
Cc1ccc(NC(=O)c2cc(-c3ccco3)on2)cc1C	nt	12%	99*	?	38*	nt
COc1cccc(N2CCN(C3C4CC5CC(C4)CC3C5)CC2)c1 (stereo not drawn)	nt	-21%	52	-8%	22*	-8%
O=S1(=O)CC(N2CCCCC2)CN1Cc1cn(Cc2cccc(Cl)c2)nn1 (stereo not drawn)	16%	nt	nt	nt	nt	2%
C=CCNc1nc(Cl)nc(Nc2ccc(OC)cc2)n1	nt	?	64*	-13%	22*	nt
COc1ccc(C2/C=C\CN(CC(C)C)C(Cc3ccccc3)C(=O)N2Cc2ccc(F)cc2)cc1 (stereo not drawn)	nt	nt	126*	nt	99*	nt
CCCC(=O)Nc1ccc(NC(=S)NC(=O)c2cccs2)cc1	nt	-4%	51*	11%	22	nt
NC(=O)c1c(NC(=O)c2cnccn2)sc2c1CCCC2	-14%	?	32	6%	16*	-14%
Cc1nc(SCc2c(F)cccc2Cl)n[nH]1	-17%	12%	24	-19%[14.3 µM]	15*	-4%
CCN1CCSc2ccc(C(=O)NCc3ccc(OC)cc3)cc21	-7%[7.34 µM]	4%[46.1 µM]	nt	-25%[46.1 µM]	nt	-4%[7.34 µM]
CCc1ccccc1NC(=O)Cn1nnc(C(=O)Nc2ccc(C)c(F)c2)c1N	-5%	nt	nt	23%[46.1 µM]	nt	-14%
CCOc1ccc(C(=O)Nc2cccc(NC(=O)c3cccs3)c2)cc1[N+](=O)[O-]	nt	-35%	-3	-23%	8	nt
CC(=O)CCC1C2C(O)C(C(C)C)C(OC(=O)/C=C/c3ccccc3)CC12C (stereo not drawn)	6%	nt	2	nt	-2	-2%
O=C(N/N=C/c1c(O)n(Cc2ccccc2)c(=O)[nH]c1=O)c1ccccc1O	36%	?	6	?	16*	15%
CNc1c(Br)cc(C=O)cc1Br	-14%	nt	nt	nt	nt	-9%
SMILES	VACV mCherry inh	Marburg entry inh	Shiga toxin inh	Lassa entry inh	CHX counter	Vaccinia Venus
O=C(O)c1ccc(COc2ccc(/C=N/NC(=O)c3cccs3)cc2)cc1	nt	2%	113	?	73	nt
COc1ccccc1-c1nc2c(c(SCc3ccc(F)cc3Cl)n1)Cc1c(CO)cnc(C)c1O2	-10%	nt	nt	14%[46.1 µM]	nt	-16%
O=C(O)c1ccc(/C=C2\COc3ccccc3C2=O)cc1	-16%	?	63	?	22*	-4%
CNC(=O)c1ccsc1NC(=O)c1ccc(S(=O)(=O)N2CCCc3ccccc32)cc1	?	?	-1	16µM*	3	?
CC(CCC(=O)OC[C@H]1O[C@H](C#Cc2ccccc2)C=C[C@H]1Oc1ccc(C)cc1)=NOC[C@@H](O)[C@H]1O[C@@H]2OC(C)(C)O[C@H]2[C@@H]1O	nt	-2%[14.2 µM]	nt	1%[14.3 µM]	nt	nt
COc1ccc(-c2cc(C(F)(F)F)nc(SCC(=O)N3CCCCC3C)n2)cc1OC (stereo not drawn)	-12%	?	nt	2%[46.1 µM]	nt	9%
